Bioassay records as filed in PubChem BioAssay.
D1 agonist: agonists of human D1 dopamine receptor; HEK293 T-REx D1 cells, calcium flux, agonist mode; activation, % at 2 µM; 360,000 compounds, 1% hits; AID 504660; in the data active means activation above about 30%; further: 0% is about no effect
Target sequence (P21728 whole entry, looked up): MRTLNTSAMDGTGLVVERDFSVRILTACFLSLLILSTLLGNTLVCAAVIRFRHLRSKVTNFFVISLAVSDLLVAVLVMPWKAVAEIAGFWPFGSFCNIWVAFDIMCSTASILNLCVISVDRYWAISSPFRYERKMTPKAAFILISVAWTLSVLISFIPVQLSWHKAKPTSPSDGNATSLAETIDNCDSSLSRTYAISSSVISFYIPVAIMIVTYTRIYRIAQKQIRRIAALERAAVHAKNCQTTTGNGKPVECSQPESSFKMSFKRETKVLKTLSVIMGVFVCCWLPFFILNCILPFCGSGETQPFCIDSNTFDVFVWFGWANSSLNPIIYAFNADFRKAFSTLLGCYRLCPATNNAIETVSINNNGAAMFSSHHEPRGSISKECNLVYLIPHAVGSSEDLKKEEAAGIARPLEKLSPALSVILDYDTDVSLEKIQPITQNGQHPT
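Agonism was scored from calcium flux recorded over 180 s (1 read/s) after pintool compound addition, following a 10-cycle baseline. Cells were inducible force-coupled HEK293 TREx D1, plated overnight at 30 C and loaded with no-wash calcium dye.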
DRD3 antagonist: blocks the human D3 dopamine receptor. P35462. D3R cells, DiscoveRx beta-arrestin luminescence, antagonist mode; stronger effect = lower value. max response, negative = inhibition, %. 360,000 compounds, 2.5% hits; in the data active means max response below about -50%; inconclusive means no clear call, values can overlap the other calls; further: on the % scale 0 is the no-effect control and ±100 the full control effect
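Cells plated overnight at 1500 cells/well, then exposed to library compounds with dopamine controls for 90 minutes at 37 degrees C. DiscoveRx reagent added for 30–60 minutes at room temperature; luminescence read, quantitative HTS format.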
D1 antag: blocks dopamine activation of the human D1 receptor | 360,000 compounds, 3.2% hits | HEK293 TREx D1 cells, calcium flux, dopamine EC80; stronger effect = lower value | P21728 | activity change, negative = inhibition, % at 10 µM | AID 504652; in the data active means activity change below about -30%; further: on the % scale 0 is the no-effect control and ±100 the full control effect
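Tetracycline-induced HEK293 T-REx cells with force-coupled D1 receptor were loaded with a no-wash calcium dye. Compound was added after a 10 s baseline and read kinetically for 180 s; EC80 dopamine was then added and calcium flux followed another 180 s.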
D3 ag: D3 dopamine receptor (human) agonism; P35462; max activation, %; AID 652048; D3R DiscoveRx beta-arrestin cells, luminescence, 90 min; 410,000 compounds, 0.58% hits; in the data active means max activation above about 30%; further: 0% is about no effect
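Cells at 1500/well, incubated overnight, then treated with pinned compounds (dopamine as control) for 90 min at 37 degrees C. DiscoveRx reagent added for 30 - 60 minutes at room temperature; luminescence read.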
D1 potentiator: enhances dopamine response at the human D1 receptor; P21728; HEK293 TREx D1 cells, calcium flux, dopamine EC20 potentiation; potentiation, % at 10 µM; 360,000 compounds, 0.036% hits; in the data active means potentiation above about 30%; further: 0% is about no effect
* marks the source's active call; other numbers are inactive results; ? = inconclusive; . = not tested or not shown. Sampled rows, rich in hits. Any-hit rate of the full collection: about 6%.

SMILES | D1 agonist | DRD3 antagonist | D1 antag | D3 ag | D1 potentiator
COc1ccc(S(=O)(=O)N2c3ccccc3OCC2C(C)(C)C)cc1 (configuration not stated) | 4.3 | 4.8 | -62.8* | 10.6 | -8.5
Nc1c(C(=O)Nc2ccc(F)cc2)sc2nc(-c3cccs3)cc(C(F)(F)F)c12 | 265.5* | . | -44.1* | 0.2 | -1.5
CCOCCCNC(=S)N(Cc1ccco1)Cc1cc2cc3c(cc2[nH]c1=O)OCCO3 | -0.2 | 5.9 | -0.4 | 9.7 | -3.3
O=C(Nc1nc(N2C(=O)c3ccccc3C2=O)n(-c2ccccc2)n1)c1ccccc1 | -0.1 | 41.7 | 5.1 | 1.8 | 1.6
c1ccc2c(c1)OCCOCCOCCOCCOc1ccccc1OCCOCCOCCO2 | 21.8 | 4.3 | -31.8* | 2.1 | -10.9
COC(=O)C(NC(=O)c1ccc(F)cc1)(Nc1ncc(S(=O)(=O)c2ccc([N+](=O)[O-])cc2)s1)C(F)(F)F (configuration not stated) | 2.7 | -14.5 | -22.9 | -4.2 | -3.6
CCN(CC)C(=S)SCC(=O)Nc1nc(-c2ccccc2)c(-c2ccccc2)o1 | -1.6 | -10.0 | -18.2 | -7.1 | 2.1
Cc1ccc(NC(=O)N(CCCN2CCOCC2)Cc2cccs2)cc1C | 13.3 | -68.3* | -9.9 | -10.5 | .
Cc1cc(C)c(C)c(OCC(O)CN2CCN(c3ccccn3)CC2)c1 (configuration not stated) | 4.1 | -20.2 | -14.6 | 62.7* | -3.9
O=C(NCCN1CCN(c2ccccc2)CC1)Nc1ccccc1Cl | 0.2 | -83.0* | -9.2 | 6.6 | -17.3
Cc1ccc(NC(=O)CCN2CCN(C/C=C/c3ccccc3)CC2)cc1 | 8.2 | -52.9* | -6.0 | -7.1 | -7.5
O=C(COc1ccc(-c2ccccc2)cc1)NNC(=O)Nc1ccc(F)cc1F | 2.2 | -2.5 | -14.8 | 2.4 | -1.6
c1ccc(-c2ccccc2OCCCCN2CCCCCC2)cc1 | 28.3 | -86.1* | -34.8* | -2.6 | -12.4
Cc1ccc(CN(Cc2ccco2)C(=O)COc2ccc(C(C)C)cc2)cc1 | 46.2* | . | -55.8* | -8.6 | 1.0
CCn1c(C(=O)NCc2ccc(OC(C)C)cc2)cc2oc3ccccc3c21 | 2.3 | . | -0.4 | 0.5 | -3.8
Cc1c(C(=N)C(C#N)C#N)c(=N)oc2c1ccc1ccccc12 | 1.9 | 12.8 | -41.0* | 0.0 | 4.6
O=C(Cn1nnc(-c2ccc(Cl)cc2)n1)NC1CCN(Cc2ccccc2)CC1 | 37.2* | -2.8 | -59.5* | -0.8 | -10.0
COc1ccc(C2/C(=C(/O)c3ccccc3)C(=O)C(=O)N2c2ccccn2)c(OC)c1 (configuration not stated) | 0.6 | -15.0 | -8.5 | -1.4 | 6.4
COc1ccccc1NC(=O)CSc1nncn2c1cc1sccc12 | 4.6 | . | -10.1 | 6.0 | -4.2
COc1ccc(CNC(=O)c2cn(-c3cccc(OC)c3)c(=O)c3ccccc23)cc1 | 0.2 | . | 1.7 | 3.6 | 2.6
Cc1ccc(Cl)cc1Nc1nn2c(=O)c3ccc(C(=O)NCc4ccc(F)cc4)cc3nc2s1 | 1.6 | . | -33.4* | 8.5 | -4.3
O=C(Nc1ccc(F)c(Cl)c1)N1CCC(CN2CCc3ccccc3C2)CC1 | 4.8 | . | -13.6 | -20.5 | -3.8
CN1CCN(c2ncnc3c2ncn3[C@H]2CN(C)C[C@@H](CO)O2)CC1 | . | 0.0 | . | 9.1 | .
COc1cccc(Cn2nnc(C(=O)NCc3ccc(Cl)cc3Cl)c2N)c1 | 20.5 | . | 0.4 | 5.1 | 1.6
O=C(Nc1ccc(Cl)c(Cl)c1)C1CCCCC1 | 7.9 | 8.3 | -32.1* | 6.3 | -7.8
SMILES | D1 agonist | DRD3 antagonist | D1 antag | D3 ag | D1 potentiator
N#CCCN1CCN(S(=O)(=O)c2ccc(S(=O)(=O)N3CCCCCC3)cc2)CC1 | -1.2 | -11.2 | 20.0 | -8.8 | -7.7
Cc1cccc(OCc2ccc(-c3nc(C#N)c(NCCN(C)C)o3)o2)c1 | 101.8* | . | -17.7 | 3.2 | 3.0
O=C(NCc1ccncc1)C(F)(F)C(F)(F)C(=O)NCc1ccncc1 | 5.7 | 0.6 | -42.6* | -1.3 | -7.2
CC12CCC3c4ccc(O)c([N+](=O)[O-])c4CCC3C1CCC2=O (configuration not stated) | . | 9.0 | . | 0.2 | .
COCCN1C(=O)N[C@@H](c2cccs2)C(C(C)=O)=C1C | . | -16.6 | . | 35.3* | .
Cc1cccc(-c2noc(CNC(=O)c3ccccc3Br)n2)c1 | 10.5 | . | -4.2 | 7.6 | -3.0
Cc1cc(N2CCCCCC2)n2nc(C)c(-c3ccccc3)c2n1 | 1.1 | 36.1 | 1.6 | 1.8 | 0.9
CSc1nc(N)nc(SCC(=O)Nc2ccc(Cl)cc2)c1C#N | -0.6 | ? | -7.8 | -13.3 | 1.9
CCc1c(C)sc2c1CCN(C(=O)Nc1cc(OC)c(OC)c(OC)c1)C2c1ccccc1 (configuration not stated) | 1.5 | . | -40.3* | 1.2 | 6.8
COc1ccccc1CCNC(=O)c1cccn1-c1nnc(N2CCCC2)s1 | 2.1 | . | 5.0 | 1.6 | -1.6
c1cncc(-c2nc(-c3ccco3)cs2)c1 | 1.4 | -63.1* | 2.5 | -4.4 | 7.7
CCOC(=O)C1(Cc2cccc(Cl)c2)CCCN(C(=O)c2cnn(CC)c2)C1 (configuration not stated) | 1.4 | 5.7 | -38.5* | -3.5 | -4.0
COc1ccc(/C=C(\C#N)C(=O)OCC(=O)NCc2ccccc2)cc1 | 0.0 | 5.3 | -0.1 | 1.5 | 1.1
Clc1cccc(CNCCCSc2ncccn2)c1Cl | 14.2 | -69.5* | -19.0 | -18.4 | -4.0
c1ccc(-c2ccccc2OCCCN2CCOCC2)cc1 | -0.4 | 0.2 | -3.8 | 0.4 | -1.1
COC(=O)c1ccccc1NC(=S)N(Cc1ccc2c(c1)OCO2)Cc1cc2ccc(C)cc2[nH]c1=O | 5.2 | 13.0 | 7.7 | -6.5 | -0.6
Cc1ccc(-c2cc3ncc(C(=O)c4cc([N+](=O)[O-])ccc4O)cn3n2)cc1 | 12.2 | . | 9.7 | -15.7 | -4.5
COc1ccc(CN2C(=O)N(c3ccc(F)cc3)C(=O)C2CC(=O)Nc2cc(OC)cc(OC)c2)cc1 (configuration not stated) | 2.9 | . | -15.1 | 1.3 | -3.4
COc1cccc2sc(NC(=O)c3ccc(S(=O)(=O)N4CCC(C)CC4)cc3)nc12 | 2.5 | . | 0.6 | 10.4 | 0.8
COc1ccc(C(NC(=O)CN2CCCCCC2)c2ccc(OC)cc2)cc1 | 6.6 | -52.5* | -1.2 | -28.5 | -7.8
O=C(c1ccccc1Br)N1CCN(c2ccccn2)CC1 | 6.5 | -11.0 | -3.2 | 33.0* | -4.2
Nc1ncnc2c1ncn2[C@@H]1O[C@H](C(=O)N[C@@H](CO)Cc2ccccc2)[C@@H](O)[C@H]1O | . | 6.8 | . | 7.7 | .
